Tg IFNy HTS: blocks Toxoplasma gondii growth in the presence of IFN-gamma. Toxoplasma gondii growth in IFN-gamma-treated host cells; hits give low values. activity change, negative = inhibition, % (no concentration beside the values). 69,000 tested, 3.8% active. AID 1259416; in the data active means activity change below about -70%, passing the limit was not always enough;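 further: host cells are HeLa cells infected with Toxoplasma gondii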
Numbers without * were called inactive; ! = not active in a repeat. Shown is part of a subset that was picked to be rich in hits.

SMILES	Tg IFNy HTS
O=C(c1ccno1)N1CC[C@H]2CN(Cc3ccccc3)S(=O)(=O)[C@@H]2CC1	1
Nc1nc(Cl)nc2c1ncn2[C@@H]1O[C@H](CO)[C@@H](O)[C@H]1O	-16
CC(C)(C)c1nc(SCc2nc(-c3cccc(-n4cccc4)c3)no2)n[nH]1	-81*
FC(F)(F)c1cc2[nH]c(=S)[nH]c2cc1Cl	-93*
CCCCCCCCCCCCCCCC[n+]1ccccc1	-91*
CN(CCCc1ccccc1)C(=O)c1ccc(NC(=O)C2CCC2)cc1	3
COc1ccc(CC(=O)Nc2ccc(-c3nc(Cn4nc(C)cc4C)c(C)o3)cc2)cc1	-33
COC(=O)c1cc2n(n1)CCN(C(=O)CCn1c(C)nc3ccccc31)C2	-1
Cn1cc(CN2CCC23CCN(Cc2ccccc2F)C3)cn1 (stereo not given)	-36
O=C(Cn1ncc2c(N3CCCCCC3)ncnc21)NCc1ccc(C(F)(F)F)cc1	-82*
CC(C)c1ccc(C(NC(=O)CCc2ccccc2)c2ccc3cccnc3c2O)cc1 (stereo not given)	-102*
CCCCN(CC)C(=O)c1ncn2c1CN(CC1CC1)S(=O)(=O)c1ccccc1-2	0
CCN(CC)c1ncnc2c1cnn2CC(=O)NCc1ccc(F)cc1	-94*
Cc1ccc2c(Br)cc(Br)c(OC(=O)c3ccccc3)c2n1	-85*
O=C(c1cc2cccnc2n(Cc2ccc(F)cc2)c1=O)N1CCCC1	50
Nc1nccc(/C=C/c2c(F)cccc2Cl)n1	-74*
CCOC(=O)c1c(Sc2ccccc2)cnn1C(=O)Nc1cccc(Cl)c1	-79*
COc1ccc(CNCCCSc2ncccn2)cc1	20
CC(NC(=O)c1c(O)c2cccnc2n(-c2cccc(F)c2)c1=O)c1ccc(F)cc1 (stereo not given)	50
COc1ccc(OCC(=O)Nc2cccc(-c3nnc4c5ccccc5c(C)nn34)c2)cc1	-76*
Cc1nc(-n2cnnc2)ccc1-c1ccc2c(c1)OCO2	-97*
Cc1ccc(-c2coc(-c3ccc(NC(=O)Nc4ccc(F)cc4)cc3)n2)cc1	29
Cc1nn(C)c(C)c1CCC(=O)N(C)Cc1cc(C(C)C)no1	1
Cc1ccc(NCc2c(-c3ccccc3)nn(C)c2C)cc1S(=O)(=O)N(C)C	12
CCN(CC)c1ncnc2c1cnn2CC(=O)NCc1ccc(F)cc1F	-104*
SMILES	Tg IFNy HTS
Cc1cccc(C(=O)N2CCc3c([nH]c4ccccc34)C2c2cccnc2)c1 (stereo not given)	-109*
CCOC(=O)C1CCC(CNC(=O)Nc2ccc(-c3nc(-c4ccc(C)cc4C)co3)cc2)CC1 (stereo not given)	45
OC(CN1CCCC(COc2ccccc2F)C1)c1cccs1 (stereo not given)	-13
Cc1cc(C(=O)NCC2COc3ccccc3O2)nn1C (stereo not given)	42
CCn1ncc(C(=O)NCC(C)Cn2nc(C)cc2C(F)(F)F)c1C (stereo not given)	0
Cc1cc(C)c2c(n1)sc1c(=O)oc(C)nc12	14
CCc1cc(CN(C)C(=O)c2cn[nH]n2)on1	13
O[C@@H]1CN(Cc2cccc3[nH]ccc23)CC[C@H]1c1ccc(F)cc1	-4
CC(C)S(=O)(=O)c1cscc1NC(=O)Nc1ccccc1	-1
O=C(c1ccc2nc[nH]c2c1)N1CCCC(CCc2ccccc2)(C(=O)O)C1 (stereo not given)	12
CC(=O)Nc1ccc(C#CC2(NC(=O)CC3CC(C)(C)OC3=O)CCCCC2)cn1 (stereo not given)	39
COc1ccc(Oc2ccc(C(=O)NCCc3ccccn3)cc2)cc1	-54
CC(=O)Oc1ccc2c(c1)CCC1C2=CCC2(C)C(OC(C)=O)CCC12 (stereo not given)	-92*
O=C1CCc2cc(S(=O)(=O)Nc3ccc(Cl)cc3)cc3c2N1CC3	-17
Cc1ccc(-c2nc(Cn3c(=O)c4c(C)cc(C)nc4n(Cc4ccco4)c3=O)c(C)o2)cc1	-5
Cc1[nH]c2ccc(CNC(=O)C3CC(=O)N(Cc4ccccn4)C3)cc2c1C (stereo not given)	5
Cn1c(-c2ccccc2)cnc1NC(=O)CC1NC(=O)N(C2CCCCC2)C1=O (stereo not given)	11
COc1ccc(CN2C[C@@H]3CN(Cc4nccn4C)C[C@H]3C2=O)cc1	-1
O=c1[nH]c2cc(C(F)(F)F)cc(Br)c2[nH]c1=O	-64
Cc1cccc(CNC(=O)c2ccccc2NC(=O)C(C)N2CCCC2=O)c1 (stereo not given)	-5
O=C1N(Cc2ccccn2)C(=O)C2(CCN(CC3CC=CCC3)CC2)N1Cc1ccccc1 (stereo not given)	-3
O=S(=O)(c1ccc(F)cc1)N1CCCCN2[C@@H](CO)[C@H](c3ccc(-c4cncnc4)cc3)[C@@H]2C1	3
NCCc1cc2nc(-c3ccncc3)ccn2n1	-5
CCc1ccccc1NC(=O)NCC(c1cccnc1)c1c[nH]c2ccccc12 (stereo not given)	53
O=C(CN1C(=O)CCc2cc(S(=O)(=O)N3CCCC3)ccc21)NC1CCCCCCC1	2
SMILES	Tg IFNy HTS
CCN1c2ccccc2-n2cccc2C12CCN(C(=O)Nc1cccc(Cl)c1C)CC2	-39
CCN1c2cc(C)ccc2-n2cccc2C12CCN(C(=O)Nc1cc(C)cc(C)c1)CC2	-28
Cc1nc(-c2ccc(Cl)cc2)sc1CCNC(=O)c1ccc(F)cc1	-47
COc1ccc(Br)cc1-c1nc(Cn2ccn3nc(-c4ccccc4)cc3c2=O)c(C)o1	165
Cc1ccc(-c2nnc(-c3nc(NCc4ccccc4)c4ccccc4n3)o2)cc1	13
CCN(CC)CCNC1CCN(CC)CC1	29
CN(C)C(=O)N1CCN(c2ccc3ccc(C(=O)CCN4CCOCC4)cn23)CC1	5
O=C1C(=O)N2C(=C1C(=O)N1CCCCCC1)c1ccccc1CC21CCCC1	117
Cc1cc(C)n(C(C)C(=O)N2Cc3cnc(-c4ccccc4)nc3C2)n1 (stereo not given)	-14
O=C(OOC(=O)c1ccccc1)c1ccccc1	-44
Cc1cccc(-c2ccc([C@@H]3[C@@H](CO)N4C(=O)CN(C(=O)c5ccc6c(c5)OCO6)C[C@H]34)cc2)c1	-43
CCS(=O)(=O)N1CCn2cc(CN(C)Cc3cccnc3)nc2C1	-2
c1ccc(COCC2NCCc3c2nnn3CC2CC2)cc1 (stereo not given)	-63
Cc1nc2nnc3ccc(C(=O)C(C)C)cc3c2n1C1CCCC1	1
Cc1ccc(CN2CCC3(CCCN3CC3CC3)CC2)s1	0
C[C@]12CCC(=O)C=C1CC[C@@H]1[C@@H]2CC[C@@]2(C)[C@H]1CC[C@]2(O)C(=O)CO	3
Cc1cc(C)n(Cc2nc(-c3ccc(NC(=O)CCc4ccccc4)cc3)oc2C)n1	-69
O=C(c1cnc2ccccc2c1)N1CCC2(CC(=O)N(c3cccc(F)c3)C2)C1 (stereo not given)	-74*
CN(C)CCC1CN(c2nc(C(N)=O)cs2)CCO1 (stereo not given)	-48
O=C(Nc1cccc(C(F)(F)F)c1)N1CCC2(CC1)Nc1ccccc1-n1cccc12	474
COc1ccc(-c2ccc(OCCNC(=O)c3sc(-c4ccccc4)nc3C)nn2)cc1	-5
Cn1nc(CNc2ncccn2)c2c1CN(C(=O)c1ccccc1F)CC2	-106*
COCC1CN(Cc2ccc(OC)cc2)Cc2nn(CC3CC3)cc21 (stereo not given)	-10
O=S(=O)(NC1CC2(CCN(Cc3cccc(F)c3F)C2)C1)C1CC1 (stereo not given)	-41
COc1ccc2[nH]cc(CCNC(=O)c3ccc(N4CCCC4)c(S(=O)(=O)N4CCCC4)c3)c2c1	7
CN(C(=O)c1nc(-c2cn(C)cn2)n2ccccc12)c1ccccc1	4

Screening results: PubChem BioAssay, Broad Institute
